Drawing on PubChem BioAssay (NCATS), this text covers Potency, viability (% of control) and viability, % of control for eight molecules.

A short description of experiment [1]: Viability qHTS for spleen associated tyrosine kinase inhibitor (SYKi) naive MV4-11 cells (AID 1963823). Further: nearly all actives have a fitted effect of over 40% in size. In a few lines:
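Compounds were dispensed acoustically onto plates, MV4-11 cells (SYKi-naive) added at 500 per well, and plates incubated 72 hr at 37 C. CellTiter-Glo was added and luminescence measured after 10 min.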
(In general: qHTS replaces the single test concentration by a dilution series.)

The nature of experiment [2]: Viability qHTS for spleen associated tyrosine kinase inhibitor (SYKi) drug resistant MV4-11 cells (AID 1963824). Further: nearly all actives have a fitted effect of over 35% in size. In a few lines:
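SYK inhibitor-resistant MV4-11 AML cells, 500 per well, added to predispensed compounds and incubated 72 hr at 37 C, 5% CO2. Viability measured by CellTiter-Glo luminescence after 10 min at room temperature.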

Results filed as inconclusive are left out. A number with no mark means an inactive call. The source made the active and inactive calls. The call rests on the fitted dose curve; in most records, active means well fitted cell-killing curve with a large enough effect; inconclusive means small, poorly fitted or top-dose-only effect, or effect the other way; inactive means no such curve, though single readings can be large or run the other way.
Potency means the concentration at half of the fitted maximal effect.

Take `COC1OC(O)C2(CCC3(O2)C(C)CC2OC(=O)C4(C)CCCC3(C)C24)C1O` (stereo unspecified): the Potency result in experiment [1] and in experiment [2] was “inactive” throughout.

Regarding `O=c1cc(NCCCN[C@@H]2CCOc3c(Br)cc(Br)cc32)[nH]c2ccsc12`, the Potency in experiment [1] is 10300 nM (active); in experiment [2], 7310 nM (active).

Take `CC1(C)CC[C@]2(C(=O)OC3OC(CO)C(O)C(O)C3O)CC[C@]3(C)C(=CCC4[C@@]5(C)CC[C@H](OC6OC(C(=O)O)C(O)C(O)C6O)C(CO)(CO)C5CC[C@]43C)[C@@H]2C1` (stereo partly specified): the Potency in experiment [1] was 693 nM (active); in experiment [2], 438 nM (active).

Regarding `CC1OC(OC2C(CO)OC(OCC3OC(OC(=O)C45CCC(C)(C)CC4C4=CCC6C7(C)CCC(OC8OC(C(=O)O)C(O)C(OC9OC(CO)C(O)C(O)C9O)C8O)C(C)(C)C7CCC6(C)C4(C)CC5)C(O)C(O)C3O)C(O)C2O)C(O)C(O)C1O` (stereo unspecified), the viability (% of control) in experiment [1] is 92.6% [at 9.25 µM]. The viability, % of control in experiment [2] was 105% [at 9.25 µM].

As for `OC[C@H]1O[C@@H](n2cnc3c(NCc4ccc(O)cc4)ncnc32)[C@H](O)[C@@H]1O`, the figures for the Potency in experiment [1] and in experiment [2] were 1030 nM (active) and 731 nM (active), respectively.

Take `OC[C@H]1O[C@@H](Oc2ccccc2)[C@H](O)[C@@H](O)[C@@H]1O`: the Potency result in experiment [1] and in experiment [2] was “inactive” in each case.

For `C=C1CCC2C(C)(CO[C@@H]3O[C@H](CO)[C@@H](O)[C@H](O)[C@H]3O)C(O)CCC2(C)C1C(=O)CC1=CCOC1=O` (stereo partly specified), the Potency result in experiment [1] and in experiment [2] was “inactive” in each case.

With `CC1OC(O[C@H]2CC[C@@]3(C)C(CC[C@]4(C)C3CC=C3C5CC(C)(C)CC[C@]5(C(=O)OC5OC(CO)C(OC6OCC(OC7OCC(O)C(O)C7O)C(O)C6O)C(O)C5O)CC[C@]34C)C2(C)C)C(O)C(O)C1OC1OC(CO)C(O)C(OC2OC(CO)C(O)C(O)C2O)C1O` (stereo partly specified), the viability (% of control) in experiment [1] is 54.2% [at 9.25 µM]. Besides, in experiment [2], the viability, % of control was 62.2% [at 9.25 µM].
